# Laboratory results taken from the supplement of paper PMC3334620.
# In all, about 33,000 sequences were measured (“E-score (-0.5 to 0.5)”: median about -8e-05, highest 2% from about 0.23 on). The entries come from a sample that favours the highest values as a whole.
# Biological target: T1, Nrg2 (UniProt P38082)
# T1 sequence: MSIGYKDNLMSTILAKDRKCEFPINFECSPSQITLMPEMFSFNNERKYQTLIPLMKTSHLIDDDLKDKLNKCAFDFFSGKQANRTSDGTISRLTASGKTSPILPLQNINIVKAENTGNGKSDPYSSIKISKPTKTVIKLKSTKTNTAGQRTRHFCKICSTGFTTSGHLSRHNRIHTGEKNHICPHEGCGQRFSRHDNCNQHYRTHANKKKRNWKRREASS
# Assay: PBM E-score (8-mer binding enrichment) (E-score (-0.5 to 0.5)); higher = stronger / more preferred TF binding
# Details: protein concentration: 100 nM; construct: GST-full length
# How it was run: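 PURExpress in vitro transcription/translation supplied GST-tagged yeast transcription factors, either full-length or DNA-binding domain. Applied at about 100-200 nM to universal all-10-mer Agilent arrays double-stranded by primer extension, the bound protein was detected with fluorescent anti-GST. E-scores, modified Wilcoxon-Mann-Whitney statistics, were given by the Universal PBM Analysis Suite to ungapped eight-base words pooled with their reverse complements after masliner normalisation.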
row,Sequence,PBM E-score
1,GAAACACC,0.0146
2,GGACATCA,0.0631
3,GTAACTAC,0.0907
4,CAGGGGTC,0.302
5,AACTGCAG,-0.0636
6,TGACGTAA,-0.175
7,AAGGGCCA,-0.0108
8,AATATAAA,0.233
9,ATTCCACG,0.0249
10,GCAAGAGA,-0.12
11,ACGACCAT,-0.0998
12,CCACTACA,0.045
13,AACCCATT,0.00038
14,ATTAAACC,0.199
15,ATGAAGTG,0.235
16,CGGTAGAC,0.0168
17,CGGGTCGC,-0.0689
18,CAATGGAA,0.131
19,ATTGGTCA,0.0477
20,AATGACGG,0.125
21,ATCGAGCC,-0.103
22,AGGGTCGA,0.262
23,GCAGGGTA,0.164
24,ATTCGTTA,0.165
25,AATCTTAA,0.0405

row,Sequence,PBM E-score
1,GAAATGAA,0.29
2,ATATACTC,0.0973
3,AATTCTAT,-0.0322
4,GAACTGCA,0.0913
5,AGGTAGAT,-0.104
6,GATCTTCA,0.0364
7,CAGGGTTC,0.387
8,TATATTAA,0.234
9,AAGGAGAC,-0.156
10,TCGCGCGA,0.138
11,AAAATGGA,0.308
12,GCAGGGAC,0.28
13,CGCCCGCA,0.229
14,CGTACTTA,0.115
15,GTATATAC,0.0119
16,AACATCGG,-0.137
17,TAATGATA,0.243
18,ATAGGGGG,-0.364
19,ACAGGGAT,0.295
20,GGTTCAGA,0.0397
21,AGAATGGC,0.0093
22,ACTTACCA,0.00217
23,CATGGGGA,0.135
24,GAGACAAA,-0.091
25,ATTATACG,0.252

row,Sequence,PBM E-score
1,ATGAATGC,0.13
2,AAAACTAA,0.234
3,ACTTAGCT,-0.202
4,CGGGTCAG,0.023
5,AATTCTAG,-0.027
6,TCCTGAGA,-0.0364
7,AATACCTA,0.144
8,GCGAATAA,0.18
9,CTATACTA,0.111
10,CTTACCAA,0.069
11,TCGACAGA,-0.105
12,CCAACGGG,0.0593
13,GCTGGAAC,-0.144
14,CAGAGTAC,-0.112
15,ATCCTTGC,-0.0413
16,CAGCCTAG,0.0198
17,CTATACAA,-0.0419
18,CAATTTCC,0.108
19,CGGGAATA,0.0776
20,AGGGACCC,0.337
21,TCATATCA,0.0508
22,CTGGGGTC,0.015
23,TCCACCGA,-0.0753
24,ATACCTTC,-0.0248
25,ATCTGCGG,0.229

row,Sequence,PBM E-score
1,CATCCACA,0.0702
2,GGGGACTA,-0.0994
3,AATTCAGA,0.0972
4,AAGGGACT,0.123
5,CACAAGAG,0.14
6,AAGGGACG,0.207
7,CCGTTCAG,0.00062
8,ATTCGGTA,0.074
9,AGACAGCT,0.12
10,ATTGTTAA,0.0152
11,CGGTGATA,-0.0567
12,AACCTGTC,-0.0794
13,ACTTGGAG,-0.108
14,AAGGGGTC,0.239
15,GAGTAATA,0.232
16,AAGGGTCA,0.149
17,ATGGTTCG,0.109
18,AGTAAGGG,0.233
19,AGCAGACC,0.135
20,GACCAAGA,0.0552
21,AATGAACC,0.00986
22,ATCTCAAC,0.158
23,GTCCTGGA,-0.261
24,AATAATTA,0.286
25,AGTCCCTC,-0.0587

row,Sequence,PBM E-score
1,CGGAGGCA,-0.134
2,AGCGATCA,-0.156
3,ATAACTAA,0.0389
4,AGCCGAAG,-0.104
5,AAATCGCG,0.233
6,GCCGCGCA,-0.0674
7,GTTGTTAA,0.241
8,CTTCAGCC,-0.229
9,GCGCGCGA,0.251
10,ACCCCTTA,0.178
11,CTTAGGAA,-0.0218
12,CGTTAAAC,0.0981
13,GAGTATCA,0.00367
14,ACCCGCGC,0.229
15,ACAACATC,-0.042
16,TCCCTGCA,0.25
17,CGGGTCTC,-0.0571
18,AACCCGAA,0.0237
19,CTAGGCAC,-0.162
20,CCTCTCTA,-0.294
21,ACGGAAGC,-0.0173
22,ACTCAAGC,-0.148
23,CGGACCTC,-0.0835
24,CGGGTCGA,-0.181
25,ATTGGAGG,-0.149

row,Sequence,PBM E-score
1,CGCTTATC,-0.0744
2,CAAATGAC,0.0271
3,AAAAACTT,-0.148
4,CGATATAG,0.14
5,ATAAATTA,0.316
6,AAGACCCT,0.291
7,ACCTGTGC,-0.0445
8,GAGGCAAC,-0.192
9,TCTCAACA,0.0641
10,CAATATTC,0.0479
11,AGCAACTC,-0.0833
12,GACCCTAA,0.237
13,AATACAAG,0.296
14,AACAAGGT,0.0681
15,GACGGATC,-0.153
16,ATGAATGA,0.0659
17,CGCCAAAA,0.119
18,AAGGAAAC,-0.128
19,ACGAATTG,0.0986
20,CTCTCAAC,-0.121
21,ATAAATAG,0.0238
22,TACGGATA,0.0194
23,CGCGACGA,0.176
24,ATATTATC,0.0409
25,ACAGACAG,0.255

row,Sequence,PBM E-score
1,CGAACAAA,0.279
2,AGCAGTGC,-0.287
3,ACAGGGAG,-0.147
4,CAGGGATG,0.211
5,CCTTAGTC,-0.119
6,GTTATTCA,0.105
7,ATTCGTTC,0.28
8,CTCTTTTA,-0.0622
9,ATCATAGA,0.238
10,GTATGGCA,0.0816
11,AACATAAT,0.248
12,CCCGCATA,0.168
13,CAGGGTTA,0.0393
14,AGCGCGGC,0.0579
15,AACGCAGC,0.253
16,GACCCTGA,0.389
17,CCTTTAAG,-0.0435
18,TCAGTGCA,0.0253
19,CCTCGAGA,0.156
20,ACGACCCG,0.168
21,AATACTAC,0.0385
22,AAATTCGA,-0.0488
23,CTAACTAA,-0.0143
24,AAGACCCA,-0.181
